Bioassay records from PubChem BioAssay.
hgDAF-12 ag: H. glycines DAF-12 receptor agonists, primary screen, cell-based, luminescence, HEK293, GAL4 fusion, UAS-luciferase; Nuclear hormone receptor DAF-12 (Heterodera glycines), GAL4 fusion; HEK293 GAL4-hgDAF12 UAS-luciferase reporter, agonist luminescence; normalized to butyrate control; activation, % at 6.8 µM; actives 1.8% (n = 370,000); AID 687014, 2013;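 active means activation above a cutoff set at the mean of all screened compounds plus 3 SD, cut at about 10% in these data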;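 further: 0% = DMSO wells and 100% = sodium butyrate wells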
DAX1 inh-1: DAX1 (NR0B1) inhibitors on StAR promoter, primary screen, cell-based, luminescence, SF-1 (NR5A1), full-length DAX-1. HEK293T StAR-luciferase reporter, SF-1/DAX-1 repression relief. inhibition, % at 6.8 µM. actives 1.1% (n = 370,000);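 active means inhibition above the mean over all tested compounds plus 3 SD, cut at about 3.6% in these data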;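 further: 0% = DAX-1 cells with DMSO and 100% = cells lacking DAX-1 with DMSO; higher inhibition means more luminescence from relief of DAX-1 repression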
hcDAF12 agonist: H. contortus DAF-12 nuclear receptor activators, primary screen, cell-based, luminescence, HEK293, lit1-tk-luc reporter. HEK293 hcDAF-12 lit1-tk-luc reporter; 0% DMSO, 100% Δ7-dafachronic acid. activation, % at 6.8 µM. actives 1.4% (n = 370,000). AID 652067, 2013;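 active means activation above the mean of all tested compounds plus 3 SD, cut at about 5.5% in these data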;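 further: 100% = response to 3 µM Δ7-dafachronic acid high control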
ssDAF-12 act: S. stercoralis DAF-12 nuclear receptor activators, primary screen, cell-based, luminescence, HEK293, GRIP1 co-expression, lit1-tk-luc; HEK293 ssDAF-12/GRIP1 lit1-tk-luc reporter; % of 3 µM dafachronic acid response; actives 1% (n = 370,000); Nuclear hormone receptor DAF-12 (Strongyloides stercoralis); activation, % at 6.8 µM;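 active means activation above the mean over all tested compounds plus 3 SD, cut at about 0.9% in these data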;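 further: 0% = DMSO-only wells and 100% = 3 µM delta7-dafachronic acid wells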
DAX1 inh-2: DAX1 (NR0B1) inhibitors, primary screen, cell-based, HEK293, Gal4-DAX1, luciferase luminescence; actives 0.99% (n = 340,000); inhibition, % at 6.75 µM; Nuclear receptor subfamily 0 group B member 1 (Homo sapiens), P51843; AID 504766, 2011; HEK293 Gal4-DAX1 luciferase reporter;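 active means inhibition above the mean over all tested compounds plus 3 SD, cut at about 4.2% in these data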;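 further: 0% = DAX1-transfected cells with DMSO and 100% = empty-vector control cells with DMSO; inhibition shows as a rise in luminescence from relieved DAX1 repression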
Target sequence (P51843 207-470 limits assumed): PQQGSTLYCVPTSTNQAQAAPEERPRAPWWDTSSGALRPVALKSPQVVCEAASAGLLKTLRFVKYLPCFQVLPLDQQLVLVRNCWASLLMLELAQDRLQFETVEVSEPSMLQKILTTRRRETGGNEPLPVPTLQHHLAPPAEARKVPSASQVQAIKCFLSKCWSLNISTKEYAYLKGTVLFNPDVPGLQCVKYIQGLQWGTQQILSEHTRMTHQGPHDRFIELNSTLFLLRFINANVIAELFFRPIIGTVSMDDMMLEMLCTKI
Numbers without * were called inactive; nt = not tested or not shown. The list is not random: actives were taken first. Their share in the collection is about 4.1%.

SMILES	hgDAF-12 ag	DAX1 inh-1	hcDAF12 agonist	ssDAF-12 act	DAX1 inh-2
Cc1cc(C)c(-n2c(O)c(/C=N/NC(=O)c3ccncc3)c(=O)[nH]c2=O)c(C)c1	-1	1	-1	-1	nt
COC(=O)C1=C(N)Oc2cc(C)oc(=O)c2C12C(=O)Nc1ccccc12 (stereo not drawn)	-2	0	5	1.0*	0
COc1ccccc1N1CCN(Cc2ccc(F)cc2)CC1	0	0	-1	-1	0
Cc1ccc(N2C(=O)NC(=O)/C(=C\c3cn(CC(=O)O)c4ccccc34)C2=O)cc1	2	0	4	1.4*	2
COc1ccc2c(c1OC)C(=O)OC2C1c2cc3c(cc2CCN1C)OCO3 (stereo not drawn)	7	0	0	-2	1
CCOC(=O)[C@]12Cc3cc(OC)ccc3[C@H]1N(Cc1ccccc1)C(=O)c1cc(OC)ccc12	-6	-1	-2	0	nt
CCOP(=O)(C#Cc1ccccc1)C(O)c1ccc(Br)cc1 (stereo not drawn)	-2	0	-2	-1	4.6*
c1cc2c(cc1N1CCCCC1)CNCc1cnnn1-2	1	1	-2	-1	nt
CC(=O)C1=C(C)OC(N)=C(C(=O)OC(C)C)C12C(=O)Nc1ccccc12 (stereo not drawn)	1	0	6.2*	-1	0
COc1ccc2[nH]c3c(c2c1)CCNC3C (stereo not drawn)	-1	-1	5.7*	0	2
COc1cc(C2c3cc4c(cc3CC3COC(=O)C32)OCO4)cc(OC)c1O (stereo not drawn)	-4	4.2*	-1	-1	-1
CCOP(=O)(Cc1ccccc1)OCC	5	0	-1	-1	-1
COc1cccc2c1C(=O)c1c(O)c3c(c(O)c1C2=O)CC(O)(C(C)=NO)CC3OC1CC(N)C(O)C(C)O1 (stereo not drawn)	3	-3	5	1.9*	-3
CNC(=O)O/N=C(\C)Cc1nnn(-c2cc(C)on2)n1	2	0	0	-1	5.1*
C=Cn1ccnc1P(=S)(c1ccc(Cl)cc1)c1nccn1C=C	0	0	0	0	5.2*
O=C1Nc2ccccc2/C1=C/c1cnc[nH]1	-5	-2	-1	0	-2
CC(=O)CC(=O)C1C(=O)N(C)C(=O)N(C)C1=O	-1	1	2	-1	-1
O=C(Cc1c[nH]c2ccccc12)NNCc1ccc(N(CCCl)CCCl)cc1	1	-1	4	49*	1
COc1ccc(OC)c(C(c2c(O)c3ccccc3oc2=O)c2c(C)n(C)n(-c3ccccc3)c2=O)c1 (stereo not drawn)	0	0	-1	-1	6.6*
COc1ccc2nc(-c3ccc(CN4CCC(n5c(=O)[nH]c6cc(Cl)ccc65)CC4)cc3)c(-c3ccccc3)nc2c1	0	-2	-3	-2	nt
NS(=O)(=O)c1ccc(N=Nc2c(O)[nH]c(=S)[nH]c2=O)cc1	-3	0	0	-1	-1
CC(=O)OC1CC(OC2C(O)CC(OC3C(O)CC(OC4CCC5(C)C(CCC6C5CCC5(C)C(C7=CC(=O)OC7)C(O)CC65O)C4)OC3C)OC2C)OC(C)C1OC1OC(CO)C(O)C(O)C1O (stereo not drawn)	-15	-7	-4	-2	-6
O=S(=O)(c1ccc2ccccc2c1)N1Cc2cc(Br)ccc2-n2nncc2C1	1	0	-1	-1	nt
CC1=NCCc2c1[nH]c1ccccc21	-1	0	6.3*	1.0*	0
CC(C)Oc1ccc(C2C(C#N)=C(N)Oc3c2c(=O)oc2ccccc32)cc1 (stereo not drawn)	1	0	0	-1	0
SMILES	hgDAF-12 ag	DAX1 inh-1	hcDAF12 agonist	ssDAF-12 act	DAX1 inh-2
COc1cccc(-n2c(=S)[nH]c3ccccc3c2=O)c1	0	-1	3	-2	-1
CN1CC(C(=O)c2ccc(Cl)cc2)C(c2ccc(N(C)C)cc2)C1 (stereo not drawn)	0	1	1	0	4.2*
Cc1ccc(C2NC(=S)NC(c3ccc(C)cc3)C23C(=O)NC(=O)NC3=O)cc1 (stereo not drawn)	1	0	2	-1	4.3*
NC(=S)N/N=C/c1coc2ccccc2c1=O	3	0	0	1.2*	-1
c1cncc(CNCCN2CCNCC2)c1	-1	0	2	-1	-2
C=Cn1c(P(=S)(N2CCOCC2)N2CCOCC2)cc2c1CCCC2	2	0	-1	-1	-2
Cc1nn(CC(C)C)c(Cl)c1C(=O)NC1CCC(C)CC1 (stereo not drawn)	6	4.2*	4	1	1
O=C1NC(=O)N(CCC2=CCCCC2)C(=O)/C1=C/c1cccs1	1	0	1	1.7*	nt
CC(C)Sc1nnc([C@@H](N)Cc2c[nH]c3ccccc23)o1	2	0	5	-1	1
COc1ccc(N=Nc2c(O)[nH]c(=S)[nH]c2=O)cc1	8	3.9*	2	-1	3
COc1cc2c3cc1Oc1cc(ccc1O)C[C@@H]1c4c(cc(OC)c(O)c4Oc4ccc(cc4)C[C@H]3N(C)CC2)CCN1C	-3	4.5*	2	0	1
COCCOC(=O)C1=C(C)OC(N)=C(C(=O)OC)C12C(=O)Nc1ccccc12 (stereo not drawn)	1	0	3	1	0
Cc1ccc(-n2c(O)c(C=NCc3ccccn3)c(=O)[nH]c2=S)cc1	3	0	0	-1	5.1*
O=C(CCn1nc(-c2ccc(Cl)cc2)ccc1=O)N1CCC2(CC1)OCCO2	1	0	-1	-2	1
COc1ccc(CN2CCN(c3ccccc3F)CC2)cc1O	0	0	-1	-1	4.5*
S=C(NC1CCCCC1)N1CCC(c2cnc[nH]2)CC1	1	-1	-2	-1	0
O=C(Nc1nccs1)c1c(O)c2c(n(Cc3ccco3)c1=O)CCCC2	1	0	5	1.3*	1
Cc1ccc2nc(-c3ccc(CN4CCC(n5c(=O)[nH]c6cc(Cl)ccc65)CC4)cc3)c(-c3ccccc3)nc2c1	8	-3	-2	-1	nt
CCCCCc1nc2c(c(=O)c3ccccc3n2C)c(=O)n1C1CCCCCC1	-5	-1	2	-1	-1
CC1=CC(=O)NP(=O)(Oc2ccc3ccccc3c2)N1 (stereo not drawn)	0	1	-1	-1	0
Cc1ccc(S(=O)(=O)CC(=O)c2cc(C)c(OC(=O)N(C)C)c(C)c2)cc1	1	-1	-2	-1	-1
